From PubChem BioAssay

These molecules were tested on XIP peptide (Xip251-270) binding (assay: XIP fragment 251-270 binding compounds – biochemical, small-molecule microarray, fluorescence 635/667 nm, 0.1 µg/mL protein, primary screen (AID 1182)). Details: fluorescent protein binding, 635 nm, higher = more signal, called active from +8 up or from −8 down.

Composite z-score, inactive:
Cc1cc(C)c(C(O)C2C=CC3C(=O)N(c4ccccc4)C(=O)C3N2Nc2ccc(C#N)cc2)c(C)c1 (stereo not given) 1.69, COCCOC(=O)N1C(=O)[C@@]2(c3cc(C#CCNC(N)=O)ccc31)[C@H](c1ccc(OCCO)cc1)N1[C@H](c3ccccc3)[C@H](c3ccccc3)OC(=O)[C@H]1[C@@H]2C(=O)N1CCc2cc(OC)c(OC)cc2C1 -0.254, Cc1ccc(S[C@]2(C(=O)NCC(C)C)CC(=O)N(Cc3ccccc3)[C@@H]2c2ccc(CO)cc2I)cc1 0.0656, C=CC(=C)C1=CCO[C@@H]1[C@H]1CCCN1S(=O)(=O)c1ccccc1[N+](=O)[O-] 0.162, COCC(=C=CC[C@@H](O)c1ccc(CO)o1)CCO 0.848, [N-]=[N+]=Nc1ccccc1C[C@]1(C(=O)NCCN2CCOCC2)N=C(c2ccc(OCCCO)cc2)O[C@H]1c1ccccc1 0.533, COc1ccc(C(=O)Nc2cccc(CN3C(=O)[C@]4(O[C@H](CC(=O)N5CCC[C@H]5CO)[C@@H]([Si](C)(C)c5ccc(OC)cc5)[C@@H]4C)c4ccccc43)c2)cc1 1.64, CCCCCN1CC=CC23O[C@@H]4/C=C\CCC(C)OC(=O)C4[C@H]2C(=O)N(CCCCCO)[C@@H]3C1=O (stereo not given in full) -0.263, CCCCCN1CC=CC23O[C@@H]4C=CCOC(=O)[C@@H]4[C@H]2C(=O)N(CCCO)[C@@H]3C1=O (stereo not given in full) 0.591, O=C1O[C@H](c2ccccc2)[C@H](c2ccccc2)N2[C@H]1[C@@H](C(=O)Nc1nc3ccccc3s1)[C@]1(C(=O)Nc3ccccc31)[C@H]2c1ccc(O)cc1 -0.0105, O=C1O[C@H](c2ccccc2)[C@H](c2ccccc2)N2[C@H]1[C@@H](C(=O)O)[C@]1(C(=O)Nc3ccc(C#CC4=CCCCC4)cc31)[C@H]2c1ccc(OCCO)cc1 0.4, CC=CC(O)C1C=CC2C(=O)N(c3ccccc3)C(=O)C2N1Nc1ccc(C(C)C)cc1 (stereo not given) 0.213, O=C1OCCC=C[C@H]2OC34C=CCN(Cc5ccccc5)C(=O)[C@H]3N(CCCCCO)C(=O)[C@@H]4C12 (stereo not given in full) 1.16, COCCOC(=O)N1C(=O)[C@@]2(c3cc(C#CCNC(N)=O)ccc31)[C@H](c1ccc(O)cc1)N1[C@H](c3ccccc3)[C@H](c3ccccc3)OC(=O)[C@H]1[C@@H]2C(=O)Nc1nc2ccccc2s1 -0.236, O=C1O[C@H](c2ccccc2)[C@H](c2ccccc2)N2[C@H]1[C@@H](C(=O)O)[C@]1(C(=O)Nc3ccc(C#CC4(O)CCCCCC4)cc31)[C@H]2c1ccc(OCCO)cc1 1.31, O=C1OCCC=C[C@H]2OC34C=CCN(c5ccc6ccccc6c5)C(=O)[C@H]3N(CCCCCO)C(=O)[C@@H]4C12 (stereo not given in full) 0.427, Cc1ccc(S[C@]2(C(=O)NC3CC3)CC(=O)N(C3CCCCC3)[C@@H]2c2ccc(CO)cc2I)cc1 1.01, COc1cc2c(cc1O)C(C)N(Cc1cccc(OC(F)(F)F)c1)CC2 (stereo not given) 0.714, COc1ccc(C#Cc2ccc3c(c2)[C@]2(C(=O)N3)[C@H](c3ccc(O)cc3)N3[C@H](c4ccccc4)[C@H](c4ccccc4)OC(=O)[C@H]3[C@@H]2C(=O)N2CCCCCCC2)cc1 0.59, COC(=O)[C@@]1(Cc2ccccc2)[C@H]2c3cc(C(=O)N(C)C)n(Cc4cc(C)n(C)n4)c3C[C@H]2CN1C(=O)c1ccccc1 -0.0185, C=CC(COC(C)=O)NS(=O)(=O)c1ccc(Br)cc1 (stereo not given) 0.264, COC(=O)c1c(CC[C@@H](CO)NC(=O)N[C@@H](Cc2ccccc2)Cn2cc(C3(O)CCCCC3)nn2)oc(C(C)=O)c1C(=O)OC 0.295, COC(=O)C(CC#Cc1ccc2c(c1)[C@]1(C(=O)N2)[C@H](C(=O)NC[C@H](O)c2ccccc2)[C@H]2C(=O)O[C@H](c3ccccc3)[C@H](c3ccccc3)N2[C@@H]1c1ccc(OCCO)cc1)C(=O)OC 0.518, C=CCC(OC(C)=O)[C@@H]1[C@@H](N(Cc2ccc(-c3cccc(C(F)(F)F)c3)o2)C(=O)c2ccc(C)cc2)c2cc(OCCCO)ccc2N1C(=O)c1ccc(-c2ccccc2)cc1 (stereo not given in full) 2.96, COc1cccc(C(=O)O[C@H]2CC[C@]3(C)C4=C(CCC3C2(C)C)[C@]2(C)CC[C@H]([C@H](C)CCCC(C)C)[C@@]2(C)CC4)c1 (stereo not given in full) -0.019
